# Reference: PubChem BioAssay AID492956 (The Scripps Research Institute Molecular Screening Center, 2010)
# About 3,300 (0.97%) of roughly 340,000 compounds were called active.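 How the source made its calls: active means inhibition above the mean over all tested compounds plus 3 SD (cut at about 30% in these data); inactive means the rest.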 For the sample, actives were picked, then their nearest neighbours and some compounds at random.
# Biological target: Platelet-activating factor acetylhydrolase 2, cytoplasmic (Homo sapiens) (UniProt Q99487)
# Test: PAFAH2 enzyme inhibitors, primary screen, biochemical, fluorescence polarization, human (AID 492956);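 further: inhibitors block probe labeling of enzyme so polarization drops; 0% = enzyme with DMSO and 100% = wells lacking PAFAH2 protein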
# Conditions: recombinant PAFAH2, FP-rhodamine activity probe, at 3.39 µM, active compounds read high
row,Compound,inhibition
1,Cc1cnc(C(=O)OCC(=O)NCCCc2ccccc2)cn1,4.7% (inactive)
2,COc1ccccc1CNC(=O)COc1ccc(C)nc1[N+](=O)[O-],4.79% (inactive)
3,CCc1ccc(N2CC(O)=C(c3nc4ccccc4c(=O)[nH]3)C2=N)cc1,-1.39% (inactive)
4,CN(CC(=O)Nc1cccc(F)c1)C(=O)CC1CCCC1,0.25% (inactive)
5,O=C(OCC(=O)N1CCCCC1)c1ccc(OC(F)(F)F)cc1,5.16% (inactive)
6,COc1cccc(NC(=O)CN(C)C(=O)/C=C/c2cn(-c3ccccc3)nc2-c2cccs2)c1,-54.5% (inactive)
7,Cc1cccc(C2C3=C(CCCC3=O)N=C3c4ccccc4C(=O)C32)c1 (stereo not given),9.45% (inactive)
8,COc1cc(C(=O)OCC(=O)NC(C)CCc2ccccc2)cc(OC)c1OC (stereo not given),5.21% (inactive)
9,O=c1oc(/C=C/c2ccccc2)nc2ccccc12,76.7% (active)
10,CNC(=O)C1CC(=O)N(Cc2ccc3c(c2)OCO3)C(=Nc2ccc(F)cc2)S1 (stereo not given),0.97% (inactive)
11,COc1cc(C(=O)NCc2nnc(SCC(=O)Nc3nc4ccc(C)cc4s3)o2)cc(OC)c1OC,4.41% (inactive)
12,Cc1cc(NC(=O)COc2ccc([N+](=O)[O-])cc2)no1,-0.25% (inactive)
13,CCOc1ncccc1C(=O)OCC(=O)Nc1cccc(S(=O)(=O)N2CCCCCC2)c1,60% (active)
14,NNC(=O)C1CC(O)CN1S(=O)(=O)c1ccc(Cl)cc1 (stereo not given),-7.58% (inactive)
15,O=C(CN1C(=O)NC2(CCOc3ccccc32)C1=O)NCc1ccc(F)cc1 (stereo not given),-2.58% (inactive)
16,CCN(C(=O)COC(=O)c1cc(NS(=O)(=O)c2ccc(Cl)c([N+](=O)[O-])c2)ccc1O)C1CCCCC1,14.6% (inactive)
17,COc1ccccc1/C=C/C(=O)NC1CC2CCC1C2 (stereo not given),-0.78% (inactive)
18,COC(=O)C1CCN(C(=O)c2ccc3oc(Cc4ccc(Cl)cc4)nc3c2)CC1,-2.24% (inactive)
19,Cc1cnc(C(=O)OCC(=O)Nc2ccc(Cl)cc2Cl)cn1,-10.2% (inactive)
20,CCN(CC(=O)NCc1ccc(Cl)cc1)C(=O)c1c(C)noc1C,-0.36% (inactive)

row,Compound,inhibition
1,COc1ccc(/C=C/C(=O)OCC(=O)NCc2cccs2)cc1OC,49.4% (active)
2,COc1ccc(S(=O)(=O)N2CCOCC2)cc1NC(=O)Cc1c(F)cccc1Cl,43.5% (active)
3,Cn1c(=O)c2c(ncn2CC(=O)N/N=C/c2cn[nH]c2-c2ccc(F)cc2)n(C)c1=O,3.66% (inactive)
4,O=C(OC1CCOC1=O)c1cccc(S(=O)(=O)Nc2ccc(F)cc2)c1 (stereo not given),9.72% (inactive)
5,O=C(NCc1ccccc1)C1C(=O)N(Cc2ccccc2)C(=O)C1C1(O)CCCC1 (stereo not given),3.41% (inactive)
6,O=C(OCC(=O)N1CCCCCC1)c1ccc(Br)c(S(=O)(=O)N2CCOCC2)c1,8.68% (inactive)
7,Cc1cccc(C(=O)OCC(=O)NCC(C)C)c1O,3.36% (inactive)
8,O=C(COC(=O)c1ccc(Br)o1)NC12CC3CC(CC(C3)C1)C2,26.2% (inactive)
9,CCN(CC)CCn1c2ccc(Cl)cc2c2nc(C)sc21,-2.76% (inactive)
10,O=C(NCc1ccco1)/C(=C/c1cccc([N+](=O)[O-])c1)NC(=O)c1ccco1,-0.82% (inactive)
11,CCn1c(N)c(Br)c(=O)[nH]c1=O,-4.56% (inactive)
12,O=C(Nc1ccc(Br)cc1)c1cccc(NC(=O)C2C3CC4OC(=O)C2C4C3)c1 (stereo not given),-8.44% (inactive)
13,COc1cc(NC(=O)COC(=O)c2cnc(C)cn2)c(C)cc1[N+](=O)[O-],4% (inactive)
14,CS(=O)(=O)c1ccc(Cl)c(NC(=O)COC(=O)c2cccc(S(=O)(=O)N3CCCC3)c2)c1,32.3% (active)
15,CC(NC(=O)c1ccccc1)C(=O)Nc1ccccc1 (stereo not given),-1.79% (inactive)
16,COc1ccc(S(=O)(=O)N2CCOCC2)cc1NC(=O)c1ccc(OCC(C)C)c(OC)c1,4.28% (inactive)
17,COc1ccc(OC)c(/C=C/C(=O)c2ccc3c(c2)OCO3)c1,10.8% (inactive)
18,Cc1c2cn[nH]c(=O)c2c(C)n1Cc1ccc(F)cc1,-4.15% (inactive)
19,Cc1cccc(C(=O)OCC(=O)Nc2sc3c(c2C#N)CCC3)c1,3.15% (inactive)
20,COc1ccc(C(=O)NCC(=O)N/N=C/c2cccnc2)cc1,-1.33% (inactive)

row,Compound,inhibition
1,Cc1cc(C)c2oc(C(=O)Nc3ccc(S(=O)(=O)Nc4nccc(C)n4)cc3)cc(=O)c2c1,-3.63% (inactive)
2,C/C=C/C(=O)OCc1csc(CC(=O)Nc2ccccc2C)n1,2.3% (inactive)
3,O=C(ON=C1CCN(S(=O)(=O)c2ccccc2)CC1)c1ccc(Cl)cc1,86.6% (active)
4,COc1ccc(N(Cc2cc3ccc(C)cc3[nH]c2=O)S(=O)(=O)c2ccccc2)cc1,1.35% (inactive)
5,O=C(COC(=O)c1ccc[nH]c1=O)Nc1ccc2c(c1)OC(F)(F)O2,-3.01% (inactive)
6,CC(=O)N1c2ccc(S(=O)(=O)N3CCC(C(=O)N4CCN(c5ccccc5)CC4)CC3)cc2CC1C (stereo not given),-4.15% (inactive)
7,O=C(OCC(=O)c1cccs1)c1ccc([N+](=O)[O-])o1,-2.46% (inactive)
8,CC(C)NC(=O)NC(=O)COC(=O)c1ccc(NC(=O)CC#N)cc1,14.3% (inactive)
9,O=C(COC(=O)c1ccc2c(c1)OCCO2)NCc1ccccc1,51.5% (active)
10,O=C(/C=C/c1ccccc1[N+](=O)[O-])OCC(=O)N1CCCC1,7.52% (inactive)
11,O=c1[nH]n(-c2ccc([N+](=O)[O-])cc2)c(=O)c2ccccc12,32.5% (active)
12,O=C(COC(=O)c1ccc(F)cc1)Nc1ccc2c(c1)OCO2,81% (active)
13,COc1ccc(-c2nc3c(s2)CCc2onc(-c4ccc(Br)cc4)c2-3)cc1,-1.79% (inactive)
14,COc1ccc(C(=O)n2nc(-c3ccc(Cl)cc3)nc2N)cc1OC,3.15% (inactive)
15,Cc1cc(C)nc(NC(=O)c2cccc([N+](=O)[O-])c2)c1,-7.58% (inactive)
16,O=C(COc1ccc(Cl)cc1)Nc1ccc2c(c1)OCO2,-4.53% (inactive)
17,O=C(/C=C/c1ccc([N+](=O)[O-])o1)NNC(=O)c1ccc(F)cc1,39.5% (active)
18,CCN(C(=O)COC(=O)c1sccc1C)c1c(N)n(Cc2ccccc2)c(=O)[nH]c1=O,-2.58% (inactive)
19,O=C(COC(=O)c1n[nH]c2ccccc12)NCc1ccccc1,35.5% (active)
20,OCC[C@H]1C[C@H](O)[C@@H](O)[C@]2(Cc3ccccc3CO2)O1,8.82% (inactive)
